# Screens as filed in PubChem BioAssay.
# DT40 TDP1 CPT – qHTS for Inhibitors of human tyrosyl-DNA phosphodiesterase 1 (TDP1): qHTS in cells in presence of CPT; Potency, µM (top dose mostly 46.2 µM), without a hit: at the highest dose activity change, negative = growth inhibition, hits mostly inhibitors; AID 686979, 2013; chicken DT40 Tdp1-/-;hTDP1 cells + 20 nM CPT, ATP luminescence, 48 h; hit rate 12% among 420,000; note: potency is the fitted concentration of half-maximal effect; nearly all actives have a fitted effect of over 55% in size
#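 Chicken DT40 Tdp1-/- cells stably complemented with human TDP1 were seeded at 400 cells/well in medium containing 20 nM camptothecin, exposed to pin-transferred compounds, and grown at 37 °C for at least 48 hr. Viability was read as ATP luminescence.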
# RORgamma inh – qHTS for inhibitors of ROR gamma transcriptional activity; Potency, µM (top dose mostly 53.6 µM), inactives show at the highest dose activity change, negative = inhibition, most hits filed as inhibitors; Drosophila S2 Gal4-RORgamma UAS-luciferase reporter, 20 h; hit rate 5.4% among 310,000; note: potency is the fitted concentration of half-maximal effect; nearly all actives have a fitted effect of over 60% in size
# Target sequence (P51450 whole entry, looked up, the tested form may be a part): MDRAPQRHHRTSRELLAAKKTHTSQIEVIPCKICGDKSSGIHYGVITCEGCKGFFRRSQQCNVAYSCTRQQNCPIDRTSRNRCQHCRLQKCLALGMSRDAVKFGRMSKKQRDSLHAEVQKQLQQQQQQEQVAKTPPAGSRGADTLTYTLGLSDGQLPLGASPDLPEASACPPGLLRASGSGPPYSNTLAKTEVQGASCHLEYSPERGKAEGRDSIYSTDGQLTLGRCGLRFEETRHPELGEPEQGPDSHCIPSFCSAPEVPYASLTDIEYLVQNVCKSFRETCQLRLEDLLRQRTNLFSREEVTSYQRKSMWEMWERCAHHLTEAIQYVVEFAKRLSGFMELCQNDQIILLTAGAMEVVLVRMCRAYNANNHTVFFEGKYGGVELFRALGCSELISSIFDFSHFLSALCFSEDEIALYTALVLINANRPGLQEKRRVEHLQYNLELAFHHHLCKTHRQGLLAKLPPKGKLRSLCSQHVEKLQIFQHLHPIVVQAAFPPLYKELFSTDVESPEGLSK
#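 Using a luciferase readout, inhibitors were identified by reduced reporter activity in Drosophila cells coexpressing a copper-inducible Gal4–ROR gamma fusion and UAS-driven Photinus luciferase, incubated 20 hr after 700 uM copper sulfate.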
# TDP1 cell noCPT – qHTS for Inhibitors of human tyrosyl-DNA phosphodiesterase 1 (TDP1): qHTS in cells in absence of CPT; DT40 Tdp1-/- hTDP1 cells, no CPT, ATP luminescence, 48 h; Potency, µM (highest dose often 46.2 µM), for inactives: at the highest dose activity change, negative = growth inhibition, usual class: inhibitors; hit rate 15% among 420,000; note: potency is the fitted concentration of half-maximal effect; nearly all actives have a fitted effect of over 55% in size
#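 Luminescent ATP content (CellTiter-Glo) served as the growth readout. Knockout chicken DT40 cells expressing human TDP1 were exposed to compounds without camptothecin for a minimum 48 hr at 37 °C.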
# VP16 counter – VP16 counterscreen qHTS for inhibitors of ROR gamma transcriptional activity; Drosophila S2 Gal4-VP16 UAS-luciferase, luminescence, 20 h; Potency, µM (series often up to 53.6 µM), for the others: at the highest dose activity, negative = inhibition, actives largely listed as inhibitors; hit rate 3.5% among 310,000; AID 2546, 2010;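 note: Gal4-VP16 expression switched on by copper sulfate through the metallothionein promoter; potency is the fitted concentration of half-maximal effect; nearly all actives have a fitted effect of over 50% in size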
# LDHA inh – qHTS assay for inhibitors of human lactate dehydrogenase; L-lactate dehydrogenase A chain (Homo sapiens), P00338; purified LDHA, NADH/diaphorase-resazurin fluorescence; hits give low values; activity change, % (values are at about 110 or 230 µM); hit rate 0.15% among 480,000; in the data active = activity change below about -30%; inconclusive = mostly about -25% to -30%;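 note: plate controls were DMSO wells for no effect and wells without enzyme for full effect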
#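 Remaining NADH was detected by diaphorase (0.133 mg/mL) converting 37 µM resazurin to fluorescent resorufin, read at 0 and 20 minutes. The preceding 5-minute room-temperature reaction used 2 nM LDHA, 0.2 mM sodium pyruvate and 0.06 mM NADH at pH 7.4.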
# IL-1B inflam inh – qHTS for Inhibitors of Inflammasome Signaling: IL-1-beta AlphaLISA Primary Screen; THP-1 LPS/ATP IL-1B secretion, AlphaLISA, 16 h; hits give low values; hit rate 4.7% among 360,000; activity change, % at 57.5 µM; AID 743279, 2014; in the data active = activity change below about -50%; inconclusive = mostly about -30% to -49%
#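 Secreted IL-1B measured by AlphaLISA bead assay after 16 h compound exposure of THP-1 cells; compounds (final up to 57.5 uM) added 1 h before LPS (250 ng/mL) and ATP (1.25 mM) stimulation; lower signal means less secretion.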
# Numbers without * were called inactive; i = inactive; u = inconclusive; x = no result shown; [ ] = dose if it differs, or a comment. Shown are actives, neighbours in structure and some others; about 18% of the full set was active somewhere. Unless noted, calls come from the whole dose curve; as a rule, active = well fitted curve in the direction sought with a large enough effect; inconclusive = small, poorly fitted or top-dose-only effect, or another doubt; inactive = no such curve, though single readings can be large; an effect the other way counts as inactive or inconclusive. Unless noted, % is set by controls: 0 for no effect and ±100 for the full control effect.
SMILES,DT40 TDP1 CPT,RORgamma inh,TDP1 cell noCPT,VP16 counter,LDHA inh,IL-1B inflam inh
O=C(NCc1ccccn1)c1cccc2ccccc12,x,x,x,x,6,x
O=C(NCc1noc(-c2ccccc2)n1)c1ccc(Br)o1,x,x,x,x,16,x
Cc1cccc(NC(=S)NCc2ccc3c(c2)OCO3)c1C,-11%,5µM*,-15%,13µM*,-10,-11
CN1CCOC(CNCc2cnc(C(C)(C)C)s2)C1 (stereo not drawn),x,x,x,x,8,x
CCn1cc(S(=O)(=O)c2cc(C)cc(C)c2)c(=O)c2cc(F)c(N3CCCCC3)cc21,u,x,21µM*,x,-6,x
O=C(/C=C/Nc1cccc2ccccc12)C(F)(F)F,x,x,x,x,25,x
COc1cc(/C=C2\N=C(C)OC2=O)cc(OC)c1OC,u,x,u,x,0,0
C[C@H](CO)N1C[C@H](C)[C@@H](CN(C)S(=O)(=O)c2ccc3ccccc3c2)OCc2cnnn2CCCC1=O,3%,x,u,x,-11,12
COc1ccc(-c2cc(C(=O)N/N=C/c3cccnc3)c3cc(C)cc(C)c3n2)cc1,18µM*,-4%,8.2µM*,u,-3,i
COc1ccc(OCCn2c(C)nc3ccccc32)cc1,u,x,u,x,-6,u
CCN(C(=N)N=C(N)N)c1ccccc1,u,25%,18µM*,-1%,-13,1
CC(C)(C)c1ccccc1NC(=S)NCc1ccccc1,u,6%,18µM*,u,-8,-1
CCCOc1ccc(CCc2n[nH]c(=S)n2-c2ccccc2)cc1,u,2.8µM*,16µM*,-18%[10 µM],-4,1
O=C(CCCN1C(=O)/C(=C/c2ccccc2Cl)SC1=S)NNC(=O)c1ccncc1,u,u,u,10µM*,6,u
CCN(C(=O)c1cn(CC)c(=O)c2cc(OC)c(OC)cc12)c1ccc(C)c(C)c1,23µM*,x,u,x,-7,x
CCOC(=O)c1sc2nc(CC(=O)OC)nc(N3CCN(c4ccccn4)CC3)c2c1C,23µM*,u,18µM*,2%,-5,-12
O=C(NC1CC1)C1CCN(c2ncnc3c2sc2cccc(F)c23)CC1,23µM*,u,16µM*,-2%,-2,-17
CCOC(=O)c1c(C)[nH]c(N=Nc2cccc(C)c2)c1C,u,-12%,-25%,1%,5,-5
N#C/C(=C/C=C/c1ccccc1)C(=O)Nc1ccccc1,-25%,-7%,u,3%,-2,-28
COc1cc(C(=O)Nc2cccc(SC)c2)cc(Br)c1O,x,x,x,x,-12,x
COc1ccc(N2CCN(CCCNC(=O)Nc3ccccc3Cl)CC2)cc1,u,x,21µM*,x,2,x
Cc1ccc(NC(=O)CN(C)C(=O)c2ccc3[nH]c4c(c3c2)CC(C)CC4)cc1 (stereo not drawn),u,x,-37%,x,0,-51*
Cc1ccc(C(=O)Nc2cccc(-c3nc(CNC(=O)c4ccc5ccccc5n4)c(C)o3)c2)s1,u,x,16µM*,x,x,x
CCCCC/C=N/NC(=O)c1[nH]c2ccc([N+](=O)[O-])cc2c1C,-24%,u,u,-10%,-3,-23
N=C1/C(=C/c2cccn2Cc2ccc(F)cc2)C(=O)N=C2SC=CN12,-29%,10µM*,-17%,-14%,-2,0
CCCCNC(=S)Nc1ccc(OC)nc1,-19%,10µM*,0%,-2%,-10,-16
C=CCn1c(=N)n(CC(=O)OC)c2ccccc21,2%,-9%,-2%,-6%,-2,20
CCc1ccc(-c2csc(Nc3ccc(C(=O)O)c(O)c3)n2)cc1,x,x,x,x,4,x
